The record followed here is PubChem BioAssay (EPA / NIEHS).

A short description of assay [1]: ACEA_ER_80hr: ACEA Biosciences xCELLigence Real-Time Cell Analysis on Estrogen Receptor Agonism for Proliferation (AID 2282667; active = hit-call score of the fitted dose curve at least 0.9, where 1 is the maximum). Particulars: T47D proliferation, impedance (xCELLigence), 80 h. Summed up:
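Real-time impedance growth kinetics of human T-47D breast cells read 80 h after dosing, gain-of-signal fitted relative to DMSO. Compounds: 1:4 serial series, top final concentration 100 uM, n = 2.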

Assay [2] can be described thus: ATG_CRE_CIS: Attagene CIS-FACTORIAL HepG2 Assay for human cAMP Responsive Element (CRE) binding protein 3 (AID 2282926). Particulars: HepG2 CRE cis-reporter, Attagene multiplexed mRNA; actives raise or lower the signal. A digest of the protocol: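 Multiplexed transcription-unit reporters transfected into HepG2; 24 h dosing; RT-PCR/capillary electrophoresis fluorescence read-out; bidirectional fit vs DMSO.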

Assay [3] concerns the target CCAAT/enhancer-binding protein beta (Homo sapiens) (UniProt P17676). The assay is described as follows: ATG_C_EBP_CIS: Attagene CIS-FACTORIAL HepG2 Assay for human CCAAT/Enhancer Binding Protein (C/EBP) beta (AID 2282927). Particulars: HepG2 Attagene cis-factorial transcription factor reporter; actives raise or lower the signal. A digest of the protocol:
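Endogenous C/EBPb-driven reporter transcripts measured in transfected human HepG2 cells at 24 h via RT-PCR and capillary electrophoresis of labelled fragments. Activity fitted in both directions relative to DMSO baseline.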

The nature of assay [4]: ATG_CMV_CIS: Attagene CIS-FACTORIAL HepG2 Assay for human CMV (Internal Marker) (AID 2282928).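 Note: endpoint acts as a background internal control marker rather than a target.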 As to conditions: HepG2 CMV promoter reporter, transcription factor profiling; actives raise or lower the signal. A digest of the protocol: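 After transient transfection of HepG2 with reporter transcription units driven by cis-regulatory promoters, cells receive test chemical for 24 h. Labeled reporter amplicons, digested with HpaI, are sized and quantified by capillary electrophoresis against DMSO.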

Assay [5] is described as follows: ATG_DR4_LXR_CIS: Attagene CIS-FACTORIAL HepG2 Assay for human Liver X Receptor (LXR), DR4 submotif (AID 2282929). Particulars: HepG2 Attagene DR4 cis-reporter, mRNA transcription; actives raise or lower the signal. A digest of the protocol: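 Transiently transfected HepG2 liver cells; cis-regulated reporters; 24 h dosing. RT-PCR plus CE read-out of reporter mRNA. DMSO baseline, bidirectional curve fitting.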

For assay [6], the target named is Aryl hydrocarbon receptor (Homo sapiens) (UniProt P35869). The assay is described as follows: ATG_Ahr_CIS: Attagene CIS-FACTORIAL HepG2 Assay for human Aryl Hydrocarbon Receptor (Ahr) (AID 2282930). As to conditions: HepG2 AhR cis-factorial reporter transcription; actives raise or lower the signal. Summed up:
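Reporter mRNA levels, quantified by RT-PCR and fluorescent capillary electrophoresis, reflect endogenous AhR transcriptional activity in HepG2 cells carrying transfected cis-promoter reporter constructs. Readout at 24 h post-dose; gain or loss fitted against DMSO baseline.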

Assay [7] can be described thus: ATG_AP_1_CIS: Attagene CIS-FACTORIAL HepG2 Assay for human Activator Protein 1 (AP-1) (AID 2282931). As to conditions: HepG2 Attagene cis-factorial AP-1 reporter mRNA; actives raise or lower the signal. Summed up:
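We transfected HepG2 cells transiently with a set of cis-regulated reporter transcription units, dosed them for 24 h, and quantified reporter mRNA via RT-PCR and capillary electrophoresis, scoring gain or loss of signal relative to DMSO.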

Assay [8] in a line: ATG_AP_2_CIS: Attagene CIS-FACTORIAL HepG2 Assay for human Activator Protein 2 (AP-2) (AID 2282932). Particulars: HepG2 AP-2 cis-reporter, Attagene transcription factor profiling; actives raise or lower the signal. Summed up: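 Step one: transient transfection of HepG2 with reporter transcription units. Step two: 24 h chemical exposure. Step three: RNA extraction, RT-PCR, labelled fragment analysis by capillary electrophoresis; DMSO serves as baseline.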

Assay [9] can be described thus: ATG_BRE_CIS: Attagene CIS-FACTORIAL HepG2 Assay for human Bone Morphogenetic Protein (BMP) Response Element (BRE) (AID 2282933). Particulars: HepG2 BMP response element reporter, Attagene transcription factor profiling; actives raise or lower the signal. Summed up:
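Fluorescence-labelled reporter cDNA fragments, separated by capillary electrophoresis, gave the signal for this component of a 52-readout multiplex. HepG2 cells were transfected, exposed to chemicals for 24 h, and compared with DMSO using bidirectional fitting.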

Assay [10] has as its target Retinoic acid receptor alpha (Homo sapiens) (UniProt P10276). The assay is described as follows: ATG_DR5_RAR_CIS: Attagene CIS-FACTORIAL HepG2 Assay for human Retinoic Acid Receptor Alpha (RARE), DR5 submotif (AID 2282934).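 For AC50: reporter responds to endogenous RAR alpha beta and gamma in HepG2 not RARA alone.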 As to conditions: HepG2 Attagene cis-factorial RARE DR5 reporter, mRNA; actives raise or lower the signal. A digest of the protocol:
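Reporter transcripts from a DR5-regulated unit, measured via RT-PCR plus capillary electrophoresis, reflect endogenous RAR activity in transiently transfected human HepG2 liver cells. Exposure lasted 24 h; gain or loss of signal scored against DMSO.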

Assay [11] concerns the target Transcription factor E2F1 (Homo sapiens) (UniProt Q01094). The assay is described as follows: ATG_E2F_CIS: Attagene CIS-FACTORIAL HepG2 Assay for human E2F Transcription Factor 1 (AID 2282935). As to conditions: HepG2 Attagene cis-reporter, E2F reporter RNA transcripts; actives raise or lower the signal. Summed up: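 Total RNA from 24 h-treated, reporter-transfected HepG2 cells undergoes DNase I treatment, oligo(dT) reverse transcription, PCR and 6-FAM primer extension before capillary electrophoresis.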

The nature of assay [12]: ATG_E_Box_CIS: Attagene CIS-FACTORIAL HepG2 Assay for human Enhancer Box (E-box) (AID 2282936). Particulars: HepG2 E-box cis-reporter transcription, actives raise or lower the signal. Summed up: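 DMSO served as negative control and baseline for bidirectional fitting. Human hepatoma HepG2 cells, transiently transfected with cis-reporter constructs, were dosed 24 h; reporter mRNA read by RT-PCR and capillary electrophoresis.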

Assay [13] is described as follows: ATG_M_61_CIS: Attagene CIS-FACTORIAL HepG2 Assay for M61 Transcription Factor (Internal Marker) (AID 2282937). As to conditions: HepG2 Attagene CIS-FACTORIAL M61 internal marker reporter; actives raise or lower the signal. Summed up: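 Multiplexed reporter mRNA assay, HepG2 human hepatoma cells, 24 h treatment. Signal: FAM-labelled, HpaI-digested RT-PCR fragments by CE. Fit: bidirectional, baseline DMSO.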

A short description of assay [14]: ATG_EGR_CIS: Attagene CIS-FACTORIAL HepG2 Assay for human Early Growth Response 1 (EGR1) (AID 2282938). As to conditions: HepG2 Attagene CIS-FACTORIAL EGR reporter mRNA; actives raise or lower the signal. Summed up:
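Multiplexed cis-reporter system in human hepatoma HepG2 cells, transiently transfected. Cells are dosed for 24 h; reporter transcripts are amplified, fluorescently tagged and sized by capillary electrophoresis, with DMSO as negative control.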

Assay [15] in a line: ATG_M_19_CIS: Attagene CIS-FACTORIAL HepG2 Assay for M19 Transcription Factor (Internal Marker) (AID 2282939). Particulars: HepG2 Attagene CIS-FACTORIAL M19 internal marker reporter; actives raise or lower the signal. Summed up: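 HepG2, MRTU transient transfection, 24 h dosing. Total RNA → RT-PCR → 6-FAM primer extension → HpaI digest → CE fluorescence. Bidirectional curve fit, DMSO negative control.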

The nature of assay [16]: ATG_ERE_CIS: Attagene CIS-FACTORIAL HepG2 Assay for Estrogen Response Element (ERE) (AID 2282940). Particulars: HepG2 ERE cis-reporter, Attagene RNA transcript; actives raise or lower the signal. Summed up:
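After a 24 h chemical treatment, RNA from reporter-transfected HepG2 cells is reverse-transcribed, PCR-amplified and fluorescently labelled. Fragments separated by capillary electrophoresis give reporter signal; DMSO serves as negative control.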

Assay [17] is described as follows: ATG_Ets_CIS: Attagene CIS-FACTORIAL HepG2 Assay for human Erythroblast Transformation Specific (ETS) (AID 2282941). As to conditions: HepG2 ETS cis-reporter transcription, actives raise or lower the signal. Summed up: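 Human HepG2 hepatoma cells were transiently transfected with promoter-driven reporter constructs and treated for 24 hours. Reporter transcripts were quantified by RT-PCR with fluorescent primer extension; bidirectional curve fitting used DMSO as reference.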

Assay [18] has as its target Hepatocyte nuclear factor 3-beta (Homo sapiens) (UniProt Q9Y261). The assay is described as follows: ATG_FoxA2_CIS: Attagene CIS-FACTORIAL HepG2 Assay for human Forkhead box A2 (FOXA2) (AID 2282942). Particulars: HepG2 cis-reporter transcription factor activity, 24 h; actives raise or lower the signal. Summed up: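 Multiplexed cis-element reporter assay in transiently transfected HepG2. Twenty-four hours post-dosing, RNA was reverse-transcribed, amplified, FAM-labelled, HpaI-digested and separated by CE. Activity gain or loss relative to DMSO.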

The nature of assay [19]: ATG_FoxO_CIS: Attagene CIS-FACTORIAL HepG2 Assay for human Forkhead box O (FoxO) (AID 2282943). As to conditions: HepG2 Attagene cis-reporter, FoxO element, mRNA; actives raise or lower the signal. Summed up: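 Endogenous transcription factor activity read from multiplexed cis-promoter reporter transcripts in transiently transfected HepG2, 24 h after dosing. Reporter RNA measured via RT-PCR plus capillary electrophoresis of FAM-labeled products; gain or loss relative to DMSO.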

Assay [20] in a line: ATG_GATA_CIS: Attagene CIS-FACTORIAL HepG2 Assay for human GATA Binding Protein (AID 2282944). Particulars: HepG2 GATA cis-element reporter, Attagene multiplex mRNA; actives raise or lower the signal. Summed up:
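Cells: HepG2, transiently transfected with cis-regulated reporter transcription units. Exposure: 24 h. Detection: RT-PCR plus capillary electrophoresis of FAM-labeled fragments. Analysis: bidirectional, DMSO as baseline.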

Inconclusive results are not listed. Calls of active or inactive are those of the source. Rule for the calls, unless noted: active = hit-call score of the fitted dose curve at least 0.9, where 1 is the maximum; inactive = score below 0.9.

Sequence of Transcription factor E2F1 (Homo sapiens) (Q01094 whole entry, looked up): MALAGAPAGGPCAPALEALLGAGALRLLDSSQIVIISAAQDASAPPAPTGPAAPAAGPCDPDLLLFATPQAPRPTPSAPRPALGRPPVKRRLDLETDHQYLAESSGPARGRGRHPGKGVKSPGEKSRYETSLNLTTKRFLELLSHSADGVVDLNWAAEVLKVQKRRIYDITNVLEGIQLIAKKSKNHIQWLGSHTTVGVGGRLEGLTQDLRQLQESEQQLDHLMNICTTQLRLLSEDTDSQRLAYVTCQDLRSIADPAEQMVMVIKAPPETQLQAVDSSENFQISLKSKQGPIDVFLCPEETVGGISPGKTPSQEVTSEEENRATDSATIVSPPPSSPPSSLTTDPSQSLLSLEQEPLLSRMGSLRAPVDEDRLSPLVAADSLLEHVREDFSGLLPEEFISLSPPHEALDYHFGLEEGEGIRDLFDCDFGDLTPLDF
Sequence of Hepatocyte nuclear factor 3-beta (Homo sapiens) (Q9Y261 whole entry, looked up): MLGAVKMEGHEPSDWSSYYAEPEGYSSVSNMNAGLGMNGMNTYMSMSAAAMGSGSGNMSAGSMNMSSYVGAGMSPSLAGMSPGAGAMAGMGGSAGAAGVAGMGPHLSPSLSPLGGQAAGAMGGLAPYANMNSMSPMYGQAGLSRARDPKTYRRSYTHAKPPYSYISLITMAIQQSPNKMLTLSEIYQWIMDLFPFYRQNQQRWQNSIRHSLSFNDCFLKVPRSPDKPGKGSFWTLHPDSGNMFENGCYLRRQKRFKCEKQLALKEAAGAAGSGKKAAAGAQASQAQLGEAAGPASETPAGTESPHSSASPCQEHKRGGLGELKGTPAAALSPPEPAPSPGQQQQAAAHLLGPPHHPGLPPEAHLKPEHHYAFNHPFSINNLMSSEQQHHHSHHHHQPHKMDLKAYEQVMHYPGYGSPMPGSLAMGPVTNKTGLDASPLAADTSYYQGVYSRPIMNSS
Sequence of CCAAT/enhancer-binding protein beta (Homo sapiens) (P17676 whole entry, looked up, the tested form may be a part): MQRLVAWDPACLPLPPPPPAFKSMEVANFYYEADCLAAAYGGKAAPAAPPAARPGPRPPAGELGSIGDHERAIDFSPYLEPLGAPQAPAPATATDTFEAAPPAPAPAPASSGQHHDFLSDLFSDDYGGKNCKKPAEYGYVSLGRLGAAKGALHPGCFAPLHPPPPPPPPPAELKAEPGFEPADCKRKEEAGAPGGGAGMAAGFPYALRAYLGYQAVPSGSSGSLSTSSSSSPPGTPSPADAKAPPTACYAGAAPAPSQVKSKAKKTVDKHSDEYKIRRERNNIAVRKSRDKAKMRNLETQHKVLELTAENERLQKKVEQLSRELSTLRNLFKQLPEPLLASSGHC
Sequence of Retinoic acid receptor alpha (Homo sapiens) (P10276 whole entry, looked up): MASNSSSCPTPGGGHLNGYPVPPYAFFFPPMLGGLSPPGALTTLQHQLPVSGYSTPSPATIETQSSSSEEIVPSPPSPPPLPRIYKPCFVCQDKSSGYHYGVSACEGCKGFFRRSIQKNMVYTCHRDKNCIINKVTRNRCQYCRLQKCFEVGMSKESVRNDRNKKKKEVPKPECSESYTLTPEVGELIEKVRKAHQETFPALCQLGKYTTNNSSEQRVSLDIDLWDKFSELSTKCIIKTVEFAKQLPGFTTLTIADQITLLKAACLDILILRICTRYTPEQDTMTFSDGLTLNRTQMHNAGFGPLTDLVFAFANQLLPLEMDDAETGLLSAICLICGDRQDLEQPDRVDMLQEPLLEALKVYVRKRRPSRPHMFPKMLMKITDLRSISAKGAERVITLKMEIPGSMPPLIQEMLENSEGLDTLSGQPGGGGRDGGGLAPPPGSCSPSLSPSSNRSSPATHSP
Sequence of Aryl hydrocarbon receptor (Homo sapiens) (P35869 whole entry, looked up): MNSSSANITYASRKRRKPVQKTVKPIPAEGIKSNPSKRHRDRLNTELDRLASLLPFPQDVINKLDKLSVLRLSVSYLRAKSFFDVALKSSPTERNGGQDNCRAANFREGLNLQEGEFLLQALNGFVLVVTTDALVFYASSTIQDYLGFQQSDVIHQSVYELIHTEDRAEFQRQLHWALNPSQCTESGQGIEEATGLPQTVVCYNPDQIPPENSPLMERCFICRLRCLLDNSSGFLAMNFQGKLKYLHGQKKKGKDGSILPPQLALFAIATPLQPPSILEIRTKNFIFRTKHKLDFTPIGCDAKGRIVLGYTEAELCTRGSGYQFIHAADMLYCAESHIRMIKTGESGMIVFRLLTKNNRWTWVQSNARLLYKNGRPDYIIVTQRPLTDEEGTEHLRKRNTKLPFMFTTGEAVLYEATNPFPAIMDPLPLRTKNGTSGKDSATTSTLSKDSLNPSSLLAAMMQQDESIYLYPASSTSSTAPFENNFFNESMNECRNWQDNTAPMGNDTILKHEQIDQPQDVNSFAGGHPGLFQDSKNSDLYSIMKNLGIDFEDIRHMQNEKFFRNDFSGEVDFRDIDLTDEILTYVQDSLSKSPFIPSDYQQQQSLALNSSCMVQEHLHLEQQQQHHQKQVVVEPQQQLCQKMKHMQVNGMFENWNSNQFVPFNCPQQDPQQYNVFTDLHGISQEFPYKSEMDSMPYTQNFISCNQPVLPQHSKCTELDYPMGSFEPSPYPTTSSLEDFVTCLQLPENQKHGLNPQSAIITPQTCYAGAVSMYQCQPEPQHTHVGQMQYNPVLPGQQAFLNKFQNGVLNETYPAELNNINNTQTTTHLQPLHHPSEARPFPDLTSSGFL

On to `Oc1ccc(C2(c3ccc(O)c(C4CCCCC4)c3)CCCCC2)cc1C1CCCCC1`, for which the call in assay [1], in assay [2], in assay [3], in assay [6], in [8] and in assay [9] was inactive. For the same molecule, the call in assay [11], in [12], in assay [13], in assay [16] and in [19] was inactive. In addition, the AC50 (as a rule, the midpoint of the concentration-response curve, whichever way the signal moves) in [4] was 8.9 µM (active); in assay [5], 2.73 µM (active); in [7] it was 33.4 µM (active); in [10] it was 8.25 µM (active); in assay [14], 8.92 µM (active); in assay [15] it was 8.87 µM (active). The results for the concentration at half-maximal activity (AC50) in assay [17], in assay [18] and in assay [20] were 16.5 µM (active), 60.1 µM (active) and 8.81 µM (active), respectively.
For the molecule `CCOC(=O)CC(=O)C(F)(F)C(F)(F)F`, the AC50 in assay [1] is 9.87 µM (active). In addition, the molecule was called inactive in [2], in [3], in [4], in [5], in assay [6] and in assay [7]. Besides, the molecule was classed as inactive in assay [8], in assay [9], in assay [10], in [11], in [12] and in [13]. Also, the result in assay [14], in assay [15], in assay [16], in assay [17], in assay [18] and in assay [19] was inactive. For the same molecule, the call in assay [20] was inactive.
With `CO[Si](CCCOCC1CO1)(OC)OC` (stereo not given), the molecule was classed as inactive in [1], in assay [2], in assay [3], in assay [4], in assay [5] and in [6]. For the same molecule, the outcome in assay [7], in assay [8], in assay [9], in [10], in [11] and in assay [12] was inactive. Also, the molecule was called inactive in assay [13], in assay [14], in assay [15], in assay [16], in assay [17] and in assay [18]. In addition, the molecule was called inactive in assay [19] and in assay [20].
